# Screening data from PubChem.
# IL2 activator: activates IL-2 in a cell-based reporter assay; activation, % (series mostly up to about 46 µM); AID 652025; 0.065% of 360,000 active; IL-2 activation reporter assay, cell-based qHTS; stimulated with anti-CD3/CD4/CD28 beads; in transgenic mouse T cells; in the data active = activation above about 50%; inconclusive = mostly about 30% to 49%; also: 0% is about no effect
#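 Using fluorescent plate cytometry, EGFP and DsRed are detected in transgenic mouse T cells stimulated 18 h at 37 degrees C with antibody-coated beads after 60 min compound pretreatment.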
# Nrf2 activator: Nrf2 pathway activation | 0.31% of 410,000 active | AREc32 ARE-luciferase reporter (MCF7-derived line), luminescence, 24 h | AID 624171 | Potency, µM (doses to about 46.1 µM), inactives show at the top dose activation, most hits filed as activators; also: potency is read from the fitted curve at half-maximal effect; % of control where 0% means no effect; nearly all actives have a fitted effect of over 65% in size
#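 Each well held 1000 AREc32 cells, which were incubated with compound for 24 hr at 37 deg C after overnight attachment, and ARE reporter activity was quantified by firefly luciferase luminescence.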
# ALOX12 inh: blocks human arachidonate 12S-lipoxygenase | 1.1% of 580,000 active | purified 12hLO, xylenol orange hydroperoxide absorbance | Potency, µM (series often up to 108 µM), inactives show at the highest dose activity change, negative = inhibition, most hits filed as inhibitors | P18054; also: potency is read from the fitted curve at half-maximal effect; % is scaled to controls: 0 for no effect and ±100 for the full control effect
# Target sequence (P18054 whole entry, looked up): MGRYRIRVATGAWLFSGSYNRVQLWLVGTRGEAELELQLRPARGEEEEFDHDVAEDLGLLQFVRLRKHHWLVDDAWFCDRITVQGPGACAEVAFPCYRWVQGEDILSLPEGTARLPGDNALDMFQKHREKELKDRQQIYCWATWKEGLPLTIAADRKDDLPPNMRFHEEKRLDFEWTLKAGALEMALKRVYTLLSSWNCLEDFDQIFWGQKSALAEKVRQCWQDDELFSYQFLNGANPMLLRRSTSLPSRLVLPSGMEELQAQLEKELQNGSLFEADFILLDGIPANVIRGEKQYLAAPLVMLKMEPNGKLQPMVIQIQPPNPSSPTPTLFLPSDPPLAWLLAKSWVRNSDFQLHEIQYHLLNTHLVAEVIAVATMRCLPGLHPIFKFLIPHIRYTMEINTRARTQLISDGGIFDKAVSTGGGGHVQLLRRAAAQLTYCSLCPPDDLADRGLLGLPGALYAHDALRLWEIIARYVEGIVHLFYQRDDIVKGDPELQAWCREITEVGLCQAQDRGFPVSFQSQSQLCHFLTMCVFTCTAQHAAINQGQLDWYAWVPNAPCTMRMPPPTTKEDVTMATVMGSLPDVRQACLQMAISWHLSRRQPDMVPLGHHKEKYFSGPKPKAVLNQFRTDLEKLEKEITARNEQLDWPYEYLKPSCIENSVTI
#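 Purified human 12hLO (150 nM final) in 25 mM Hepes, 0.01% Triton X-100, pH 7.0 was preincubated 15 min at room temperature with compound. Then 40 uM arachidonic acid was added, 30 min. Hydroperoxide was read by Fe-XO absorbance ratio 573/405 nm.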
# Integrin act MD: integrin-mediated muscular dystrophy alleviation activation. alpha7betagal myoblasts, beta-gal FDG fluorescence, 48 h. Potency, µM (titrated, usually from 38.3 µM), inactives show at the highest dose activation, usual class: activators. 0.064% of 350,000 active. AID 624291;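 also: potency is read from the fitted curve at half-maximal effect; 100% = response of the positive control SU9516; nearly all actives have a fitted effect of over 60% in size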
#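 Alpha7betagal+/- myoblasts (passage 13) were plated 16-24 hr, then exposed to compounds (1:260 dilution of DMSO stock) for 48 hours at 37C. After MPER lysis, β-galactosidase reporter activity was read as FDG fluorescence (ex 480/em 540) after 30 minutes.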
# uPA generation: cell surface uPA generation inhibition; 0.31% of 330,000 active; cell surface uPA generation assay, qHTS; AID 540303; Potency, µM (doses to about 38.3 µM), without a hit: top-dose activity change, negative = inhibition, actives largely listed as inhibitors; active = well fitted inhibition curve with a large enough effect; inconclusive = small, poorly fitted or top-dose-only effect; inactive = no such curve, though single readings can be large or run the other way; tested in mouse RAW 264.7 cells; also: potency is read from the fitted curve at half-maximal effect; % is scaled to controls: 0 for no effect and ±100 for the full control effect; nearly all actives have a fitted effect of over 55% in size
# * marks the source's active call; other numbers are inactive results; ? = inconclusive; nt = no result shown; ! = a repeat was not active; [ ] = dose if it differs, or a comment. Compounds with a hit are over-represented: about 1.5% of the library has one in this group of screens. Unless noted, calls follow the shape of the dose curve; as a rule, active = well fitted curve in the direction sought with a large enough effect; inconclusive = small, poorly fitted or top-dose-only effect, or another doubt; inactive = no such curve, though single readings can be large; an effect the other way counts as inactive or inconclusive.
SMILES,IL2 activator,Nrf2 activator,ALOX12 inh,Integrin act MD,uPA generation
Cc1ccc2nc(NC(=O)NC3CC(=O)N(c4ccc5c(c4)OCCO5)C3)sc2c1 (configuration not stated),nt,nt,15%,nt,nt
Cc1ccc(-c2cc(C(=O)OCC(=O)N(C)c3c(N)n(Cc4ccccc4)c(=O)[nH]c3=O)c3ccccc3n2)o1,0,4%,7.1µM*,18%,-6%
COc1ccc(Nc2cc(C)c3cc(C)ccc3n2)cc1,nt,nt,18µM*,nt,nt
COc1ccc(Nc2nc3ccccc3nc2-n2nc(C)cc2C)cc1Cl,nt,nt,-4%,nt,nt
S=c1[nH]nc(-c2ccncc2)n1/N=C/C=C/c1ccco1,0,?,?,20%,10%
COc1ccc(CC(=O)NC(c2cccs2)C2CCCC2)cc1 (configuration not stated),nt,nt,-17%,nt,nt
O=C(c1ccc(F)cc1)C1CCN(C(=O)N2CCOCC2)CC1,4,-1%,0%,-4%[7.66 µM],nt
Fc1ccc(CCNC(=S)Nc2ccc(Oc3ccccc3)cc2)cc1,nt,nt,22µM*,nt,nt
CCCNC(=S)Nc1ccc(Cl)c(Cl)c1,nt,nt,-6%,nt,nt
CNC(=O)C1(N2CCC[C@H]2C(=O)N2CCC[C@@H]2COC)CCCCC1,nt,nt,22µM*,nt,nt
O=C(NC(=S)Nc1ccc(Cl)cc1)c1ccccc1,0,5%,45µM*,0%,-1%
C/C(=C\C(=O)c1ccc(F)cc1)NCc1ccc2c(c1)OCO2,2,2%,40µM*,30%,13%
Cc1cccc(-n2nnnc2C2(Nc3ccccc3C)CCCCC2)c1,nt,nt,-4%,nt,nt
CCCN1CCCCC12Cc1ccccc1CN(C(=O)CCCC(=O)O)C2 (configuration not stated),nt,nt,0%[6.33 µM],nt,nt
O=S(=O)(c1cccs1)N1CN(CC2CCCO2)c2nc3ccccc3nc21 (configuration not stated),3,0%,-16%,-18%,-2%
Cc1ccc2nc(Cl)c(C3CC(c4ccco4)=NN3S(C)(=O)=O)cc2c1 (configuration not stated),5,4%,13µM*!,1%,0%
COc1ccccc1-c1nccc(NCc2ccccc2)n1,nt,nt,22µM*,nt,nt
O=S(=O)(Nc1c(S(=O)(=O)c2ccccc2)c2nc3ccccc3nc2n1C1CCCCC1)c1ccccc1,2,0%,40µM*,-5%,-8%
Nc1nc(-c2cccs2)c(CC(=O)O)s1,1,1%,-18%,3%,2%
CC(=O)NC(c1cccs1)c1cc(F)c2cccnc2c1O (configuration not stated),0,-1%,?,nt,5µM*
O=C(c1cnccn1)N1CCC2(CC1)NC(=O)N(Cc1ccc(F)cc1)C2=O,nt,nt,-16%,nt,nt
Cc1csc(NC(=O)Cc2csc(-c3ccccc3Cl)n2)n1,nt,nt,-31%,nt,nt
Cc1cn2nc(C(=O)N3CCN(c4ccccn4)CC3)cc2c(N2CCCC2)n1,nt,nt,-10%,nt,nt
CCNc1ncc2nc(CCc3ccccc3)c(=O)n(C[C@H]3CCCO3)c2n1,nt,nt,7.1µM*,nt,nt
CCOC(=O)C1CCCN(CC(=O)N2CCCc3c2c(=O)oc2ccc(OCc4ccccc4)cc32)C1 (configuration not stated),nt,4%,22µM*,nt,nt
SMILES,IL2 activator,Nrf2 activator,ALOX12 inh,Integrin act MD,uPA generation
COCCCn1c(C23CC4CC(CC(C4)C2)C3)n[nH]c1=S,-1,0%,?,21%,4%
O=C(NN1C(=O)C2C(c3ccccc3)C=CC(c3ccccc3)C2C1=O)c1cccc(Br)c1 (configuration not stated),0,11µM*,-2%,16%,8%
CC1=C[C@@H](CC#N)[C@H](C(C)C)C[C@H]1CC(=O)N1CCN(c2ncccn2)CC1,nt,nt,63%[176 µM],nt,nt
O=C(NCC(c1ccco1)N1CCc2ccccc2C1)c1ccc(Br)cc1 (configuration not stated),0,4%,11µM*,11%,1%
Clc1ccc(-c2cn3c(n2)-c2ccccc2C3)cc1Cl,-3,6%,-5%,8%,10µM*
COc1ccc(CC(=O)Oc2ccccc2Br)c(OC)c1,nt,nt,32%,nt,nt
OCc1cccc(Nc2nc(-c3cccs3)nc3ccccc23)c1,nt,nt,-17%,nt,nt
Cc1cc2oc(=O)cc(CN3CCCCCC3)c2cc1C(C)C,nt,nt,18µM*,nt,nt
Cc1ccc([N+](=O)[O-])cc1NC(=O)c1ccccc1,-3,7.9µM*,19%,19%,0%
CCN(CC)c1ccc(NS(=O)(=O)CC)cc1C(=O)O,nt,nt,-15%,nt,nt
Cc1ccc(SCCNC(=S)Nc2ccccc2)cc1,0,1%,?,0%,16%
OCCCNC(=S)NC1CC2CCC1C2 (configuration not stated),nt,nt,-7%,nt,nt
CCCn1nccc1C(=O)N1CCCC(c2[nH]ncc2Cc2ccccc2)C1 (configuration not stated),nt,nt,4%,nt,nt
COc1ccc(CNC(=O)[C@@H]2CCC[C@@H](NCc3c(C)noc3C)CN(C)C(=O)C2)cc1,nt,nt,67%,nt,nt
CCCCC[n+]1cccc2c3ccccc3ccc21,0,0%,45µM*,-54%,?
CCn1nc(C(=O)NC(C)(C)C)c2ccccc2c1=O,nt,nt,-2%,nt,nt
Clc1cccc(CN2CCSCC2)c1,-1,0%,0.35µM*,0%,14%
CCCCc1ccc(C(=O)Cn2cnc3c2c(=O)n(C)c(=O)n3C)cc1,nt,nt,1%,nt,nt
O=C(c1ccc(F)cc1)c1ccc(N2CCCCC2)cc1,0,0%,-26%,-19%,-1%
O=C(O)CNC(=O)c1ccccc1NC(=O)c1ccco1,-1,1%,0%,-5%,1%
C[C@H]1CN([C@@H](C)CO)C(=O)c2cc(C#CCC3CCCC3)cnc2O[C@@H]1CN(C)C(=O)CC1CC1,-2,0%,45µM*,-19%,nt
S=C(NCc1ccc(Cl)cc1Cl)NC1CCCCC1,2,4%,40µM*,-12%,-9%
O=C(CCS(=O)(=O)c1ccc(F)cc1)Nc1nc(-c2ccncc2)cs1,-1,16µM*,-26%,-56%,?
CCCc1noc(-c2ccn3c(CNC(=O)c4cccnc4)nnc3c2)n1,nt,nt,38%,nt,nt
Cc1cccc(Nc2nc(-c3cc4ccccc4oc3=O)cs2)c1,nt,nt,40µM*,nt,nt
CN(C)S(=O)(=O)c1cccc(NC(=S)NC(=O)c2ccco2)c1,1,6%,?,-16%,-7%
Cc1c(C(=O)/C=C/c2cccs2)oc2ccc(F)cc12,-2,7.9µM*,28%,-3%,4%
COCCCNc1nc2ccccc2nc1NS(=O)(=O)c1cc(Cl)ccc1Cl,0,2%,40µM*,-21%,?
Cc1cccc(N2CCN(C(=O)c3cc4cc(F)ccc4[nH]3)CC2)c1C,-1,7.1µM*,nt,-7%,7%
Cc1ccsc1C(=O)N1CCC2(CC1)NC(=O)N(c1ccc(F)cc1)N2,nt,nt,2.2µM*,nt,nt
